Compound activity deposited in PubChem by University of Pittsburgh Molecular Library Screening Center.
HIV RNase H inh: inhibitors of HIV-1 reverse transcriptase RNase H. P04585. RT-RNase H RNA/DNA duplex cleavage, fluorescence. inhibition, % at 10 µM. 65,000 compounds, 1.9% hits; in the data active = inhibition above about 50%
A number is an active result; i = inactive. Shown is part of a subset that was picked to be rich in hits.

SMILES | HIV RNase H inh
Cc1ccc(S(=O)(=O)Nc2ccc(-c3nnc(SCC#N)n3C)cc2)cc1 | i
CS(=O)(=O)N(CCc1ccccc1)CC(=O)NCc1ccccn1 | i
COc1ccc(C2C(C(C)=O)=C(C)Nc3ncnn32)cc1OC (configuration not stated) | i
CC(C(=O)Nc1ccc2c(c1)OCO2)N(c1ccc(Cl)cc1)S(C)(=O)=O (configuration not stated) | i
O=P(O)(CN1CCCCC1)C1CCCCC1O (configuration not stated) | i
CC(C(=O)Nc1ccccc1-c1ccccc1)N1CCN(C(=O)c2ccco2)CC1 (configuration not stated) | i
CCCc1cc(=O)[nH]c(SCC(=O)NC(=O)c2ccccc2)n1 | i
COc1ccc(OCc2nnc(SC(C)C(=O)Nc3nccs3)n2-c2ccccc2)cc1 (configuration not stated) | i
CC(C)Cn1c(N)c(C(=O)NCCN2CCOCC2)c2nc3ccccc3nc21 | i
Fc1ccc(N2CCN(C(c3cccs3)c3nnnn3C3CCCC3)CC2)cc1 (configuration not stated) | i
O=C(Cn1nnc(-c2ccccc2F)n1)Nc1ccc(S(=O)(=O)NC2CCCC2)cc1 | i
O=C(Nc1cccc(F)c1)C1C2C=CC3(CN(CCCN4CCOCC4)C(=O)C13)O2 (configuration not stated) | i
O=C(NCc1ccco1)C(c1cccnc1)N(C(=O)Cn1nnc2ccccc21)c1ccc(F)cc1 (configuration not stated) | i
Cc1nc2sc(C(=O)O)c(N)c2c2c1COC(C)(C)C2 | i
O=C(Nc1nc2c(s1)CCCC2)C1COc2ccccc2O1 (configuration not stated) | i
CCCCOc1ccccc1NC(=O)CC1Nc2ccccc2NC1=O (configuration not stated) | 68.8
CCOC(=O)c1sc(=S)n(-c2cc(F)ccc2F)c1N | 72
CNC(=O)N(c1ccccc1)c1ccccc1 | i
COC(=O)c1ccc(NC(=O)C2CCCN(S(=O)(=O)c3cnc[nH]3)C2)cc1 (configuration not stated) | i
CCCCn1c(CCC(=O)O)ccc1-c1cccs1 | i
CCSc1nc2cc(OC)c(OC)cc2c(=O)n1CC | i
CCOc1cccc(-c2nnc3sc(C4CCCCC4)nn23)c1 | 59.1
CCOC(=O)NC1(Nc2ccc(Cl)cn2)Oc2ccccc2O1 | 57
COc1ccc(OC)c(N2Cc3cc(C)c(C)cc3C2)c1 | 62.0
COc1ccccc1N1CCN(S(=O)(=O)c2cnc[nH]2)CC1 | i
SMILES | HIV RNase H inh
COC(=O)c1ccc(=O)n(Cc2ccc3c(c2)OCO3)c1 | i
CC(=O)n1c2ccccc2c2c1c1ccccc1n2C | 57.0
CCC(C)(C)n1nnnc1CN1CCN(c2nc3cc(OC)ccc3cc2C#N)CC1 | i
O=C1CCCc2c1[nH]c1ccccc21 | i
Cc1ccccc1OCc1nc(-c2ccc(NC(=O)c3ccco3)cc2)no1 | i
O=C(c1cc(-c2cccs2)on1)N1CCN(c2ccc(F)cc2)CC1 | i
C=CCn1c(=O)c2ccccc2n2c(SCc3c(C(=O)OCC)oc4ccccc34)nnc12 | i
CCOc1ccccc1N1CCN(C(=O)c2cc(C)oc2C)CC1 | i
Cc1cc(NC(=O)COC(=O)c2c(C)nn(Cc3ccccc3)c2Cl)no1 | i
COc1ccccc1CNC(=O)C1CCCN1S(=O)(=O)c1cccc2cccnc12 (configuration not stated) | i
O=C(CSc1ccc2nnc(-c3cccnc3)n2n1)NCC1CCCO1 (configuration not stated) | i
CN1C(=S)SC(C)(NO)C1(C)C (configuration not stated) | 51
O=C(Cc1cccs1)Nc1nnc(CCc2ccccc2)s1 | i
Cc1nc(Nc2ncc3c(n2)CCCC3=O)nc2ccccc12 | i
CCOC(=O)c1c(C)n(C)c2c(C)cc(O)c(OC(=O)CC)c12 | 56
O=C(c1ccco1)N1CCN(Cc2ccc(Cl)cc2)CC1 | i
CCCCC(CC)Cn1c(N)c(C#N)c2nc3ccccc3nc21 (configuration not stated) | i
COCCOC(=O)C1=C(C)NC(SCC(=O)NC(C)(C)C)=C(C#N)C1c1ccco1 (configuration not stated) | i
CCOC(=O)c1[nH]c(C)c(C(=O)c2cc(F)ccc2F)c1C | i
CCOC(=O)c1c(N)sc2c1CCS(=O)(=O)C2 | i
N#Cc1c(N)oc(-c2ccc3c(c2)OCO3)c1-c1ccc2c(c1)OCO2 | i
Cc1nc2sc3c(c2c2nc(-c4ccco4)nn12)CC(C)(C)OC3 | i
COc1ccc(C2CC(=O)C(C=NCCN3CCOCC3)=C(O)C2)cc1 (configuration not stated) | 54
CCCCn1c(=O)[nH]c(=O)c2c1nc(-c1ccncc1)n2CCOC | i
COc1ccc(Cc2nn3c(-c4cc(OC)c(OC)c(OC)c4)nnc3s2)cc1 | 54.4
Cc1onc(-c2c(F)cccc2Cl)c1C(=O)NCc1ccccn1 | i
C=CC(=C)CC(NC)c1ccccc1 (configuration not stated) | 51
O=C(O)CCc1ccc(-c2cccs2)n1NC(=O)c1ccc(O)cc1 | 51
N#Cc1c(N)n[nH]c1-c1cc2c([nH]1)CCCC2 | i
